Laboratory results taken from PubChem BioAssay.
Activity calls are given as the source filed them.

Key:
[1] = system: Human papillomavirus type 1a protein E7 (residues 44-93); test: small molecules binding HPV E7 44-93 – biochemical, small-molecule microarray, residues 44-93, 635 nm fluorescence, primary screen (AID 1108); settings: fluorescence 635 nm, higher = more signal;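 further: E7 fragment applied at 1 µg/mL in TBST for 1 h at 4 C; score combines spot fluorescence with its signal to noise ratio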
[2] = hepatitis C replication reporter changes, two-sided – Huh7 cells, luciferase reporter, HCV replication inhibitor project, primary screen (AID 1109); settings: Huh7 HCV replicon luciferase reporter, 48 h; higher = more signal;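 further: huh7 hepatoma cells harbouring a luciferase neomycin HCV replicon reporter; luciferase luminescence as measure of HCV replicon replication; test concentration not given here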
[3] = biological target: Left-right determination factor 2 (Homo sapiens) (UniProt O00292); test: small molecules binding LEFTY2 protein – biochemical, small-molecule microarray, 635 nm fluorescence scan, primary screen (AID 1110); settings: higher = more signal
[4] = biological target: Calmodulin-1 (Homo sapiens) (UniProt P0DP23); test: small molecules binding calmodulin-1 with EGTA – biochemical, small-molecule microarray, Cy5-labelled CALM1, profiling panel (AID 1111); settings: Cy5-CALM1 binding fluorescence, higher = more signal;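 further: labelled calmodulin applied in Tris saline Tween buffer holding calcium plus EGTA and DTT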
[5] = biological target: Calmodulin-1 (Homo sapiens) (UniProt P0DP23); test: small molecules binding Ca-loaded calmodulin-1 – biochemical, small-molecule microarray, Cy5-labelled CALM1, plus calcium, artefact control for SMM control-protein annotation, profiling panel (AID 1112); settings: Cy5-CALM1 binding fluorescence, higher = more signal;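 further: score merges spot fluorescence with signal to noise from triplicate slides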
[6] = probe aWnt5a binding to arrayed compounds – biochemical, biotinylated probe, 635/667 nm fluorescence, primary screen (AID 1113); settings: small-molecule microarray, higher = more signal;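 further: score merges 667 nm fluorescence intensity with signal-to-noise per printed feature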
[7] = probe aShh binding to arrayed compounds – biochemical, biotinylated probe, 635/667 nm fluorescence, primary screen (AID 1114); settings: small-molecule microarray, higher = more signal;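 further: probe is biotin-labelled aShh protein from a stem cell growth factor screen; measures binding of labelled protein to compounds printed on the slide; score merges feature fluorescence at 667 nm with signal-to-noise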
[8] = probe aNog binding to arrayed compounds – biochemical, biotinylated probe, 635/667 nm fluorescence, primary screen (AID 1115); settings: small-molecule microarray, higher = more signal;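 further: probe is biotinylated aNog protein used at 0.15 µg/mL for 1 h at 4 C; z-score combines 667 nm fluorescence of each spot with its signal to noise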
[9] = biological target: Torsin-1A-interacting protein 1 (Homo sapiens) (UniProt Q5JTV8); test: compound microarray binding of lysate hLAP1 – cell lysate, small-molecule microarray, COS7 lysate, 635/667 nm fluorescence, primary screen (AID 1116); settings: 635 nm fluorescence, higher = more signal
[10] = biological target: Alpha-bungarotoxin (Bungarus multicinctus) (UniProt P60615); test: compounds binding labelled alpha-BTX control protein – biochemical, small-molecule microarray, Alexa647 label, 635/667 nm fluorescence, artefact control for SMM control protein annotation, profiling panel (AID 1117); settings: alpha-BTX-A647 binding fluorescence, higher = more signal
Albumin (Bos taurus) = Albumin (Bos taurus) (UniProt P02769); test: compounds binding labelled BSA control protein – biochemical, small-molecule microarray, Alexa647 label, 635/667 nm fluorescence, artefact control for SMM control protein annotation, profiling panel (AID 1118); settings: BSA-A647 binding, fluorescence 635 nm, higher = more signal;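 further: score merges 667 nm emission intensity and signal-to-noise per printed compound spot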
[11] = probe aXIP binding to arrayed compounds – biochemical, NeuroSMM set, 635/667 nm fluorescence, primary screen (AID 1119); settings: small-molecule microarray, higher = more signal, called active from +8 up or from −8 down;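 further: probe is the protein aXip251-270 applied at 1 µg/mL to compound-printed slides; binding of probe to printed compounds measured as 667 nm fluorescence plus signal to noise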
[12] = probe aNOTCH3 binding on compound microarray – biochemical, small-molecule microarray, 635/667 nm fluorescence, primary screen (AID 1120); settings: higher = more signal;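 further: probe is a biotin-tagged antibody raised against NOTCH3 rather than NOTCH3 protein; score merges spot fluorescence near 667 nm with spot signal to noise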
[13] = probe aNOTCH2 binding on compound microarray – biochemical, small-molecule microarray, 635/667 nm fluorescence, primary screen (AID 1121); settings: higher = more signal;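 further: score merges feature fluorescence read at 667 nm with its signal to noise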
[14] = biological target: Carbonic anhydrase 2 (Homo sapiens) (UniProt P00918); test: compounds binding carbonic anhydrase 2 – biochemical, small-molecule microarray, Alexa647-labelled CAII, profiling panel (AID 1122); settings: CAII-A647 binding fluorescence, higher = more signal
[15] = COS7 lysate on small-molecule microarray, probe aHis, 635 nm (AID 1123); settings: COS7 cell lysate, fluorescence, higher = more signal;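 further: z-score combines 667nm fluorescence intensity with signal-to-noise per printed compound spot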
[16] = probe aLAP1 signal on lysate-treated microarray – cell lysate, small-molecule microarray, COS7 lysate, primary screen (AID 1124); settings: probe aLAP1, fluorescence, higher = more signal;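 further: lysate comes from COS7 cells expressing LAP1 and is applied at 0.3 µg/mL; score merges spot fluorescence near 667 nm with signal-to-noise over triplicate slides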
Sam68 (KHDRBS1) = test: compounds binding KHDRBS1 protein – biochemical, small-molecule microarray, 635 nm fluorescence, primary screen (AID 1125); settings: higher = more signal;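 further: score merges 667 nm channel intensity with signal to noise over triplicate slides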
[17] = system: Chordin-like protein 2 (CHRDL2); test: compounds binding chordin-like 2 – biochemical, small-molecule microarray, 635 nm fluorescence, primary screen (AID 1126); settings: fluorescence 635 nm, higher = more signal;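 further: printed compound slides probed with Chrdl2 protein at 4 µg/mL for 1 h at 4 C; score merges 667 nm emission intensity with signal to noise over three replicate slides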
[18] = biological target: Concanavalin-A (Canavalia ensiformis) (UniProt P02866); test: compounds binding concanavalin A lectin – biochemical, small-molecule microarray, Alexa647 label, 635 nm, artefact control for SMM control protein annotation, primary screen (AID 1127); settings: ConA-A647 binding fluorescence, higher = more signal;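 further: z combines 667 nm emission intensity with signal-to-noise across three replicate slides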
Chain of Concanavalin-A (Canavalia ensiformis) (P02866 whole entry, looked up): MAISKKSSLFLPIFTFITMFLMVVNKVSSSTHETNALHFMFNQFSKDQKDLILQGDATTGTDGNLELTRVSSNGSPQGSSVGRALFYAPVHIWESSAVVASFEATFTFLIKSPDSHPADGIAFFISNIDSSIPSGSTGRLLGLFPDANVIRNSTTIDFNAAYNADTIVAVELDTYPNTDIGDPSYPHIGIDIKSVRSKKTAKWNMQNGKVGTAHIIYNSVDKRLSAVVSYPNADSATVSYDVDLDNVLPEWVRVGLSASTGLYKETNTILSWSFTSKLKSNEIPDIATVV

Chain of Albumin (Bos taurus) (P02769 whole entry, looked up): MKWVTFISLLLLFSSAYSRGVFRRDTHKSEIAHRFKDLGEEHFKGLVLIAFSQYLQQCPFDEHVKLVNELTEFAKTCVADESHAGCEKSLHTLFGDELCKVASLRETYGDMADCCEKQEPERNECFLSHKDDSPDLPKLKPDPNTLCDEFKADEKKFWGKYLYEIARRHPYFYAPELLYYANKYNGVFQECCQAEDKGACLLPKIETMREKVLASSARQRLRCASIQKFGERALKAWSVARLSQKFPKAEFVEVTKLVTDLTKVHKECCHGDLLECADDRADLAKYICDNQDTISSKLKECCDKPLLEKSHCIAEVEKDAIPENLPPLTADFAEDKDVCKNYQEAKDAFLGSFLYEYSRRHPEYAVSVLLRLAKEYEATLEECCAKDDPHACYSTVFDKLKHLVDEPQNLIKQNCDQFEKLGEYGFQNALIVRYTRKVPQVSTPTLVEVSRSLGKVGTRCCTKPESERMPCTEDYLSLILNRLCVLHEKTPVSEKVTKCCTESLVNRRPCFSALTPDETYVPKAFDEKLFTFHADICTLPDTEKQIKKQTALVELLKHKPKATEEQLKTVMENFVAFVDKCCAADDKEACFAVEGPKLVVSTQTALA
Chain of Alpha-bungarotoxin (Bungarus multicinctus) (P60615 whole entry, looked up): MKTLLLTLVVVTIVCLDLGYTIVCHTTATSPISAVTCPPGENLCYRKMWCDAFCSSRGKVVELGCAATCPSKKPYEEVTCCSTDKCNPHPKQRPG
Chain of Left-right determination factor 2 (Homo sapiens) (O00292 whole entry, looked up): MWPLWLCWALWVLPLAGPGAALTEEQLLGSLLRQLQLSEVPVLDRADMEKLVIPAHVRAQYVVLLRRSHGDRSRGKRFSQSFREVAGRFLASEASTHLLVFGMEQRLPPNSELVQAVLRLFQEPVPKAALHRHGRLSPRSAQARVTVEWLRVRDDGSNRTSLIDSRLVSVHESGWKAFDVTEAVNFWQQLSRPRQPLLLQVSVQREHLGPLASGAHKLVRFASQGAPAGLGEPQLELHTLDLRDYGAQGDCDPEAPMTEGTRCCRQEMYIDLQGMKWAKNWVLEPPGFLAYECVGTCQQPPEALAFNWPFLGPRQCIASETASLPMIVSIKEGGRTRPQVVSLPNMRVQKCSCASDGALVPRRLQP
Chain of Torsin-1A-interacting protein 1 (Homo sapiens) (Q5JTV8 whole entry, looked up): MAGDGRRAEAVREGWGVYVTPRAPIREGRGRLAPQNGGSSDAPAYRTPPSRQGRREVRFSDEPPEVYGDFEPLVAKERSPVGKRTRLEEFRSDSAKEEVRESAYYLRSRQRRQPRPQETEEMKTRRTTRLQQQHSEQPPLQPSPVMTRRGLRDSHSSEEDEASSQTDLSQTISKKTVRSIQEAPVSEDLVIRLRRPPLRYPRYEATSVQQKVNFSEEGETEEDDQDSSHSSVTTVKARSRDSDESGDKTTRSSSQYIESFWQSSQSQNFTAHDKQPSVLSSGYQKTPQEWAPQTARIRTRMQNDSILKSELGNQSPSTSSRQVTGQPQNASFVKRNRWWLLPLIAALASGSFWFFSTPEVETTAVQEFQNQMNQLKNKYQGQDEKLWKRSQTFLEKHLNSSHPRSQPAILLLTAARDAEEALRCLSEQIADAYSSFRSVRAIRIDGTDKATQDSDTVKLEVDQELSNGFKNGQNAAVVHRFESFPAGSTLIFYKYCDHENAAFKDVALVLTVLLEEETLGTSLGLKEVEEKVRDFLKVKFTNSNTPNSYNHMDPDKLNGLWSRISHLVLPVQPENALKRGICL

Structure (SMILES)	composite z-score [1]	z-score [2]	composite z-score [3]	composite z-score [4]	composite z-score [5]	composite z-score [6]	composite z-score [7]	composite z-score [8]	composite z-score [9]	composite z-score [10]	composite z-score (Albumin (Bos taurus))	composite Z-score [11]	composite z-score [12]	composite z-score [13]	composite z-score [14]	composite z-score [15]	composite z-score [16]	composite z-score (Sam68 (KHDRBS1))	composite z-score [17]	composite z-score [18]
CCOC(=O)[C@H](CC(C)C)NC(=O)CCC1CC(OC(=O)NCc2ccc3c(c2)OCO3)CC2(CCCC(COC(=O)NCCC(C)C)O2)O1 (stereo not given in full)	-0.527	0.752	0.0162	-0.344	-0.365	-0.184	-0.283	-0.295	0.0461	0.0789	0.42	0.231 (inactive)	-0.0555	-0.112	0.515	0.298	0.0199	-0.557	-0.085	-0.746
COCOc1ccc(Br)cc1C(=O)C=Cc1ccc2c(c1)OCO2	-0.478	-3.81	0.489	-0.978	-1.25	-0.0721	-0.2	0.0689	0.0258	0.075	-0.0265	1.33 (inactive)	-0.132	-0.169	-0.321	-0.576	-0.684	-0.562	0.525	-0.723
CCOC(=O)CCN1C(=O)[C@H]2[C@H]3[C@H](O)[C@H](O)CC(=NOCC=C(C)CCC=C(C)C)[C@@H]3CC[C@H]2C1=O	-0.401	-0.469	0.631	0.113	-0.672	-0.1	-0.179	-0.0827	0.166	-0.0599	0.275	-0.754 (inactive)	-0.0043	-0.154	0.003	0.0888	0.0278	0.449	0.434	1.01
CO[C@@H](C(C)C)[C@@H](C)C1OC(=O)CC1O (stereo not given in full)	-0.175	0.975	0.0752	-0.32	0.192	-0.232	-0.171	-0.478	-0.214	-0.427	-0.145	0.0923 (inactive)	-0.159	-0.166	-0.169	-0.18	-0.542	-0.22	-0.598	-0.347
CC(CCN1CCc2nc(-c3ccccc3)c(-c3ccccc3)cc2C1)=NO[C@@H](C)c1cc(-c2c(C)cc(C)cc2C)no1	-0.324	-1.47	-0.372	0.445	-0.0323	-0.256	-0.428	-0.0211	-0.0029	1.33	0.554	0.0956 (inactive)	-0.0918	-0.164	0.0148	0.157	-0.0375	-0.0575	-0.583	0.613
CO[C@H]1C[C@@H]2C[C@H](O)CC(CC(=O)O[C@@H](C=CCC(C)C)C[C@@H]3CC[C@H](C)[C@@H](C1)O3)O2	1.27	-0.763	0.748	-0.126	-0.468	-0.0194	0.0815	-0.447	0.536	1.63	0.603	-0.349 (inactive)	0.0824	-0.193	0.276	1.12	-0.0223	1.3	0.629	0.389
CC(C)[C@@H](OCc1ccccc1)[C@H](C)C=NO[C@@H](C)c1cn([C@H](CO)Cc2ccccc2)nn1	0.402	-1.87	0.277	-0.38	-0.281	-0.135	-0.273	0.0715	0.217	-0.0804	0.449	-0.0527 (inactive)	0.209	-0.146	-0.227	-0.205	-0.0074	0.706	0.191	-0.36
O=C1[C@H]2[C@H]3[C@H](O)[C@H](O)CC(=NOC[C@@H](O)COCc4ccco4)[C@@H]3CC[C@H]2C(=O)N1Cc1ccc2c(c1)OCO2	-0.772	0.0878	1.44	-0.982	-2.03	-0.172	-0.123	-0.34	0.0886	0.0167	0.29	0.564 (inactive)	-0.127	-0.148	-0.307	-0.0845	0.123	0.275	1.54	-0.19
COC(=O)CC=C[C@@H](C)[C@@H](C=NOC[C@@H](O)[C@H]1O[C@@H]2OC(C)(C)O[C@@H]2[C@H]1O)OC	0.416	-0.594	0.638	-0.139	-0.565	-0.012	-0.0035	-0.234	0.422	0.265	-0.0287	-0.931 (inactive)	-0.0647	-0.13	-0.131	-0.104	0.149	0.444	0.744	0.333
CCOC(=O)[C@H](CC(C)C)NC(=O)CCC1CC(OC(=O)NCCc2ccc(F)cc2)CC2(CCCC(COC(=O)NCc3cccc4ccccc34)O2)O1 (stereo not given in full)	0.548	-0.893	0.824	0.239	-0.364	-0.156	-0.237	-0.497	0.219	0.0466	0.426	-0.275 (inactive)	-0.235	0.12	0.276	0.96	-0.138	0.695	0.282	0.873
CCCNC(=O)OC[C@H]1O[C@H](CCON=C[C@@H](NS(=O)(=O)c2ccc(C)cc2)[C@H](C)C=CCC(=O)OC)C=C[C@@H]1Oc1ccc(OC)cc1	0.186	-1.65	0.65	-1.21	-1	-0.117	-0.138	-0.0312	0.247	0.0462	-0.413	-0.385 (inactive)	0.0961	-0.0158	-0.437	-0.192	-0.0407	0.0713	0.16	-1.46
